Compounds with a hit are over-represented: about 3.4% of the library has one in this group of screens.
LGR2 antag – blocks bursicon-induced cAMP signaling via Drosophila LGR2. AID 720647. HEK293 LGR2, CRE-luciferase, bursicon-stimulated, 4 h. inhibition, % at 9.99 µM. 380,000 compounds, 0.35% hits;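 active = drop in luminescence signal, shown as inhibition above about 50% in the replicate tests, limit read from the data, passing the limit was not always enough; inconclusive = probably only some replicates passing the limit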;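 also: agonist challenge used bursicon conditioned medium at about half maximal strength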
rRNA inh HTS – selective bacterial rRNA inhibition in E. coli; E. coli WT GFP vs humanized-ribosome RFP mutants, fluorescence, 24 h; stronger effect = lower value; DMSO median 0, no signal -100; GFP signal change (wild-type ribosome), % (test concentration not listed); 350,000 compounds, 1.6% hits; AID 720706;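 active = significant combined selectivity score with lowered wild-type GFP, culture density cut under 30%, mutant RFP and density less affected; inactive = any of these conditions unmet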
EWS-Fli block – EWS/Fli transcriptional activity inhibition. 350,000 compounds, 0.67% hits. A673 NR0B1-luciferase reporter, viability-normalised. inhibition, % at 12.6 µM. AID 651661;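 active = mean inhibition of at least 50% after viability correction, with every replicate also passing that limit; inconclusive = mean reaches 50% but only one of two replicates passes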;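 also: firefly luciferase signal divided by Alamar Blue viability fluorescence both relative to DMSO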
PAX8 inh HTS – lowers PAX8-driven luciferase in RMG-I cells; RMG-I TPO-luciferase reporter, SteadyGlo, 24 h; inhibition, % at 12.6 µM; 360,000 compounds, 1.2% hits; AID 652154;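 active = mean replicate inhibition at least 60% with every replicate also reaching 60%; inconclusive = only one of the two criteria is met; inactive = mean below 60% and not all replicates reaching 60%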;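 also: luciferase light reporting Pax8 driven TPO promoter activity; plate controls were median of neutral control wells for no effect and mitoxantrone controls for full effect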
SIRT5 block – sirtuin-5 (human) deacylase inhibition; Purified SirT5, succinyl-peptide AMC, trypsin-coupled fluorescence; inhibition, % at 15 µM; 330,000 compounds, 1.1% hits; AID 652115; in the data active = inhibition above about 15%; inconclusive = no clear call, values can overlap the other calls
Target sequence (Q9NXA8 whole entry, looked up): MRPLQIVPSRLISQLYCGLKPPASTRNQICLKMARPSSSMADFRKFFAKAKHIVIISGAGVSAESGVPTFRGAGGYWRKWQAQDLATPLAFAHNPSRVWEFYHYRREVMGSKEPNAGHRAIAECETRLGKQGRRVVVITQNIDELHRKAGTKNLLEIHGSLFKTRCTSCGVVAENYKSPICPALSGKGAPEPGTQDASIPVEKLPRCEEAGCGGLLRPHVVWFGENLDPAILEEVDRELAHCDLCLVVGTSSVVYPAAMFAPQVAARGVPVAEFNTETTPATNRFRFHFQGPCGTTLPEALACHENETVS
PGC1a acetyl inh – lowers PGC1a acetylation signal in U2OS cells. 350,000 compounds, 0.17% hits. inhibition, % at 15.6 µM. AlphaScreen anti-acetyl-lysine; with virally co-expressed GCN5 acetyltransferase;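 active = every replicate shows inhibition of at least 40%; inconclusive = mean inhibition at least 40% but some replicate below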;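 also: 0% = neutral control wells and 100% = positive control wells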
The depositor's hits bear a star; ? = inconclusive; · = no result shown; ! = a repeat was not active.

SMILES	LGR2 antag	rRNA inh HTS	EWS-Fli block	PAX8 inh HTS	SIRT5 block	PGC1a acetyl inh
C[C@H](CO)N1C[C@H](C)[C@@H](CN(C)S(=O)(=O)c2cn(C)cn2)Oc2c(NS(=O)(=O)c3ccc(Cl)cc3)cccc2C1=O	-4	-4	-5	·	·	0
O=C(NC1CCCC1)N1CCCCN2[C@H](CO)[C@H](c3ccc(/C=C/c4ccccc4)cc3)[C@@H]2C1	11	-53	6	-23	·	-2
C=CCOc1c(Cl)cc(C(=S)N2CCCC2)cc1OCC	2	-8	58*	43	1	-2
COC(=O)c1cn(C)c2ccc(S(=O)(=O)N(C)C3CCCCC3)cc2c1=O	23	-2	1	7	-1	7
C[C@@H]1CCCCO[C@H](CN(C)Cc2ccc3c(c2)OCO3)[C@H](C)CN([C@@H](C)CO)C(=O)c2cc(NC(=O)Nc3cccc4ccccc34)ccc2O1	-3	-7	12	23	·	-10
COc1c(OC(C)=O)ccc(/C=C/c2ccc3ccccc3n2)c1[N+](=O)[O-]	-73	-43*	-87	·	2	-7
CNC[C@H]1Oc2c(NC(=O)c3nc4ccccc4s3)cccc2C(=O)N([C@@H](C)CO)C[C@@H]1C	16	-1	-4	-4	7	5
Fc1ccc(CNC2CCN(Cc3ccccc3)CC2)cc1	8	4	-6	27	21*	9
CO[C@@H]1CN(C)C(=O)c2ccc(NS(=O)(=O)c3cccc(F)c3)cc2OC[C@H](C)NC[C@H]1C	2	2	-1	·	1	-7
CC1=C(C(=O)N2CCOCC2)CC(CC(=O)NCC2CCCCC2)C(=O)N1CCC1=CCCCC1 (stereo not given)	-4	-5	-23	-26	23*	2
CC(=O)N(C)C[C@H]1Oc2c(cccc2N(C)C)C(=O)N(C)C[C@H]1C	·	4	·	·	·	·
COc1ccc2c3c([nH]c2c1)[C@H](CO)N(S(C)(=O)=O)CC31CN(C(=O)c2ccncc2)C1	8	2	5	·	·	5
CC(=O)N(Cc1cccc(F)c1)C[C@H]1[C@@H](c2ccccc2)[C@@H](CO)N1C(C)=O	0	-2	1	·	28*	·
CC(C)N(C(=O)[C@H]1C[C@H](CC(=O)NCC23CC4CC(CC(C4)C2)C3)C(=O)N2CCc3c([nH]c4ccc(Cl)cc34)[C@]12C)C(C)C	13	10	3	67*	11	·
O=C1C=C(Nc2ccc(Cl)cc2Cl)CC(c2ccco2)C1 (stereo not given)	10	-22*	?	19	4	-11
COCC(=O)N1[C@H](C#N)[C@H](c2ccccc2-c2cccc(C)c2)[C@@H]1CO	-6	5	7	·	-5	4
Cc1ccc(S(=O)(=O)N(C)C[C@H]2OCCCC[C@H](C)Oc3ccc(NS(=O)(=O)c4ccccc4)cc3C(=O)N([C@H](C)CO)C[C@@H]2C)cc1	-4	-5	20	62*	3	-3
COc1ccc(-c2nnn(CC(=O)N3CCN(c4ccccc4OC)CC3)n2)cc1OC	-1	-17*	-3	6	0	4
CCCC#Cc1cnc2c(c1)C(=O)N([C@@H](C)CO)C[C@@H](C)[C@H](CN(C)S(=O)(=O)c1cccc(OC)c1)O2	-6	-4	-1	-3	29*	-14
Cc1ccc2nc(SCC(=O)Nc3cc(C)on3)c(C)cc2c1	-1	8	-1	-2	4	3
C=C1C(=O)[C@]23C[C@H]1CCC2[C@]1(C)C(=O)CC[C@@](C)(C(=O)O)C1C[C@@H]3O (stereo not given in full)	12	1	9	65*	-4	-12
CCNC(=O)C[C@H]1CC[C@@H]2[C@H](COC[C@@H](O)CN2C(=O)Nc2ccc(Cl)c(Cl)c2)O1	-3	-60	-14	-11	0	-5
C[C@H]1CN([C@@H](C)CO)C(=O)c2cc(/C=C/c3ccccc3)cnc2O[C@H]1CN(C)C(=O)Nc1ccc(C(F)(F)F)cc1	21	0	15	·	-1	0
C[C@H](CO)N1C[C@H](C)[C@H](CN(C)S(=O)(=O)c2cccs2)OCCCC[C@H](C)Oc2ccc(NC(=O)Nc3ccccc3)cc2C1=O	2	0	-3	35	5	0
COc1cccc(OC)c1C(=O)Nc1ccc2c(c1)Cc1ccccc1-2	-40	-23*	-38	-67	-1	1
SMILES	LGR2 antag	rRNA inh HTS	EWS-Fli block	PAX8 inh HTS	SIRT5 block	PGC1a acetyl inh
C[C@@H]1CCCCO[C@H](CN(C)Cc2ccc(Cl)c(Cl)c2)[C@@H](C)CN([C@H](C)CO)C(=O)c2cc(NC(=O)Nc3ccccc3)ccc2O1	-3	3	4	9	0	-2
CC(=O)C1CCC2C3CC=C4CC(SC(=N)N)CCC4(C)C3CCC12C (stereo not given)	90*	-63	48	·	1	·
CCOc1ccc(NC(=S)NNC(=S)Nc2cccc(C(F)(F)F)c2)cc1	-11	-28*	-20	-29	-5	·
CC1CCCC(NC(=O)COC(=O)CCC(=O)c2cccs2)C1C (stereo not given)	11	-6	1	-4	0	5
Cc1ccc(S(=O)(=O)N(C)C[C@@H]2OCCCC[C@@H](C)Oc3ccc(NS(=O)(=O)c4ccccc4)cc3C(=O)N([C@@H](C)CO)C[C@@H]2C)cc1	-2	1	-1	20	21*	5
O=C(Cc1ccncc1)NCC[C@H]1CC[C@@H](NC(=O)C2CCCCC2)[C@@H](CO)O1	17	-3	2	23	1	-2
Nc1nc(Nc2ccc(Cl)cc2)nc2ccccc12	·	·	·	·	·	-1
CC1=C(C)/C(=N\OS(=O)(=O)c2ccc(C)cc2)C=CC1=O	-32	·	·	63*	·	·
C[C@@H]1CN([C@H](C)CO)C(=O)c2cc(NC(=O)Cc3ccccc3)ccc2O[C@@H](C)CCCCO[C@@H]1CN(C)Cc1ccc(C(F)(F)F)cc1	23	2	-3	87*	·	1
Cn1ncc(Br)c1C(=O)NC1C2CC3CC(C2)CC1C3 (stereo not given)	4	-30*	4	6	3	·
Cc1ccc2nc(NC(=O)CN3C(=O)C4CC=CCC4C3=O)sc2c1 (stereo not given)	11	-25*	-14	-9	3	4
CCOc1ccc(Cc2c(C)[nH]c3ccc(C(=O)O)cc3c2=S)cc1	26	2	1	11	29*	13
COc1ccc(S(=O)(=O)Nc2ccc3c(c2)C(=O)N([C@H](C)CO)C[C@@H](C)[C@@H](CN(C)C(=O)Cc2ccccc2)OCCCC[C@H](C)O3)cc1	16	1	-5	-15	4	-6
CC(C)CC#Cc1ccc2c(c1)O[C@H](CN(C)C(=O)C1CCCCC1)[C@@H](C)CN([C@H](C)CO)S2(=O)=O	11	0	22	·	21*	11
COc1cc(Cl)c(C)cc1NC(=O)CSc1sc2c(O)cc(=O)[nH]c2c1C#N	3	4	4	19	15*	·
